# TDP1 cell noCPT = qHTS for Inhibitors of human tyrosyl-DNA phosphodiesterase 1 (TDP1): qHTS in cells in absence of CPT; DT40 Tdp1-/- hTDP1 cells, no CPT, ATP luminescence, 48 h; Potency, µM (top dose mostly 46.2 µM), for inactives: at the highest dose activity change, negative = growth inhibition, hits mostly inhibitors; 15% of 420,000 active; further: nearly all actives have a fitted effect of over 55% in size
#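 Chicken DT40 Tdp1-/- cells stably complemented with human TDP1 were seeded at 400 cells/well with DMSO in place of 20 nM camptothecin. After compound pinning, cells grew at least 48 hr at 37 °C; viability read by CellTiter-Glo luminescence.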
# ELG1 repair inh = blocks ELG1-dependent DNA repair in HEK293T cells | 2.3% of 330,000 active | Potency, µM (titrated, usually from 46.1 µM), inactives show at the highest dose activity change, negative = inhibition, most hits filed as inhibitors | AID 504467 | HEK293T ELG1-luciferase reporter, luminescence, 16 h; DNA damage induced by 5-fluorouridine; further: nearly all actives have a fitted effect of over 55% in size
#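 HEK293T cells expressing luciferase-tagged ELG1 (2,000/well) received 5-Fluorouridine plus compound or DMSO for 16 hr at 37 °C. Luciferase was read by ONE-Glo luminescence after 30 min at room temperature.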
# DT40 TDP1 CPT = DT40-hTDP1 cell growth loss with CPT. chicken DT40 Tdp1-/-;hTDP1 cells + 20 nM CPT, ATP luminescence, 48 h. Potency, µM (doses to about 46.2 µM), inactives show top-dose activity change, negative = growth inhibition, usual class: inhibitors. 12% of 420,000 active; further: nearly all actives have a fitted effect of over 55% in size
#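 Cell growth measured by CellTiter-Glo luminescence after a minimum 48 h, 37 C compound exposure with 20 nM CPT in Tdp1-knockout DT40 cells stably expressing hTDP1, seeded 400/well; qHTS titration format.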
# RORg inh = blocks mouse ROR gamma transcriptional activity | P51450 | Drosophila S2 Gal4-RORgamma UAS-luciferase reporter, 20 h | Potency, µM (top dose mostly 53.6 µM), inactives show at the highest dose activity change, negative = inhibition, usual class: inhibitors | 5.4% of 310,000 active | AID 2551; further: nearly all actives have a fitted effect of over 60% in size
#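 Drosophila S2 cells stably expressing Gal4-DBD/mouse RORγ fusion under metallothionein promoter plus UAS-luciferase; compound 1 h, then 700 uM CuSO4 induction for 20 h at ambient temperature; inhibition read as reduced luminescence.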
# ALOX12 inh = blocks human arachidonate 12S-lipoxygenase; P18054; 1.1% of 580,000 active; Potency, µM (titrated, usually from 108 µM), for inactives: at the top dose activity change, negative = inhibition, most hits filed as inhibitors; purified 12hLO, xylenol orange hydroperoxide absorbance
# Target sequence (P18054 whole entry, looked up): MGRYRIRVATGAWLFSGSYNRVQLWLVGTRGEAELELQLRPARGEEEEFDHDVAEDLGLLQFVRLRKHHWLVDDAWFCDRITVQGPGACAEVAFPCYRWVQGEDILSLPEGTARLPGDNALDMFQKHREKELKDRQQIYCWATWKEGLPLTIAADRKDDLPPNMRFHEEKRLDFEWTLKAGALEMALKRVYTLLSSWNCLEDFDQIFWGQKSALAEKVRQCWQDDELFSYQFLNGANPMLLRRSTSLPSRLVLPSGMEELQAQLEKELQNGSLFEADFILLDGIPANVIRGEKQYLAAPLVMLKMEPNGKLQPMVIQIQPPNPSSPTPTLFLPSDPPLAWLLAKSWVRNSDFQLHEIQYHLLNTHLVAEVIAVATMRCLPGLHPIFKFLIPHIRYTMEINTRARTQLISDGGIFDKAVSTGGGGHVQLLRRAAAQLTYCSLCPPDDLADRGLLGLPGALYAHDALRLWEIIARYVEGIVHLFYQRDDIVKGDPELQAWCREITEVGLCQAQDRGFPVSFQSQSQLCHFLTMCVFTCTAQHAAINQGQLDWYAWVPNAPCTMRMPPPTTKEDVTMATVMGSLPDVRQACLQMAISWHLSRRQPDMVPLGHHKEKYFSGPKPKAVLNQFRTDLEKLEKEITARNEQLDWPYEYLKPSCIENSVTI
#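 Purified human 12hLO (150 nM final) in 25 mM Hepes, 0.01% Triton X-100, pH 7.0 was preincubated 15 min at room temperature with compound. Then 40 uM arachidonic acid was added, 30 min. Hydroperoxide was read by Fe-XO absorbance ratio 573/405 nm.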
# Gal4-VP16 FLuc = Gal4-VP16 reporter inhibition counter-screen | 3.5% of 310,000 active | Drosophila S2 Gal4-VP16 UAS-luciferase, luminescence, 20 h | AID 2546 | Potency, µM (highest dose often 53.6 µM), for inactives: at the top dose activity, negative = inhibition, hits mostly inhibitors;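 further: Gal4-VP16 expression switched on by copper sulfate through the metallothionein promoter; nearly all actives have a fitted effect of over 50% in size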
# * marks the source's active call; other numbers are inactive results; ? = inconclusive; · = not tested or not shown; [ ] = remark or other dose. A selection: hits, their analogues and other compounds. The true share with any hit is near 15%. The call rests on the fitted dose curve; in most records, active means well fitted curve in the direction sought with a large enough effect; inconclusive means small, poorly fitted or top-dose-only effect, or another doubt; inactive means no such curve, though single readings can be large; an effect the other way counts as inactive or inconclusive. On the % scale 0 is the no-effect control and ±100 the full control effect; potency means the concentration at half of the fitted maximal effect.
SMILES,TDP1 cell noCPT,ELG1 repair inh,DT40 TDP1 CPT,RORg inh,ALOX12 inh,Gal4-VP16 FLuc
O=C1c2ccccc2-c2nnc(-c3ccccc3)cc21,5.2µM*,?,3.7µM*,8.9µM*,1%,11µM*
COc1ccc(CNC2CCCc3ccccc32)cc1OC (configuration not stated),18µM*,-26%,?,38%,-11%,-1%
CCCN(CC(=O)Nc1cc(Cl)ccc1Cl)C(=O)/C=C/c1cc(OC)ccc1OC,?,?,?,·,11%,·
CC12CC3(C)CC(C(=O)O)(C1)CC(C(=O)O)(C2)C3,·,·,·,·,-10%,·
C=CCn1c(SCCO)nc2c1c(=O)n(C)c(=O)n2C,·,·,·,·,-19%,·
Cc1cccc(C(=O)OCc2ncc(-c3ccccc3)o2)c1O,·,·,·,·,-1%,·
O=C(CCCc1nc2ccccc2o1)NCc1ccc(Cl)cc1,·,·,·,·,15%,·
CCCCCCCCCC[n+]1cccc2cc(Cl)ccc21,1.3µM*,·,1.3µM*,·,·,·
COc1ccc(SCCc2ccncc2)cc1,4%,9%,1%,-10%,1%,17%
O=C(COc1ncnc2c(Cl)cc(Cl)cc12)Nc1ccc(Cl)cc1,·,·,·,·,-18%,·
Cn1c(OCc2cccnc2)nc2c1c(=O)n(Cc1cccc(Cl)c1)c(=O)n2C,·,·,·,·,1%,·
O=C(NCCCN1CCOCC1)c1ccc2c(c1)N(Cc1ccccc1)CCS2,23µM*,26%,?,-9%,-7%,-1%
CCOC(=O)c1c(C)[nH]c(C(=O)OCC(=O)Nc2sccc2C(N)=O)c1C,2.1µM*,?,1.6µM*,·,?,·
CCOc1ccc(-c2nc(CSCC(=O)N3CCC(N4CCCCC4)CC3)c(C)o2)cc1,·,·,·,·,-52%,·
COC(=O)c1ccc(N2CCC(c3cc(-c4ccc(OC)cc4)n[nH]3)CC2)c([N+](=O)[O-])c1,18µM*,?,21µM*,31%,0%,?
CCOC(=O)c1ccc(-c2ccc3c(=O)c4ccccc4n(C)c3c2)cc1F,?,-13%,15µM*,3%,-10%,1%
O=C1CCN(S(=O)(=O)c2cccs2)CCCC(CO)CCN1 (configuration not stated),·,·,·,·,1%,·
CCN(CC)CCN1CCN(c2cncc(-c3cccc(N)c3)n2)CC1,-26%,·,-18%,·,?,·
Cc1cc(-n2c(C)cc(C(=O)CSc3nnnn3-c3ccc(Cl)cc3)c2C)no1,7.3µM*,-22%,?,34%,-17%,-2%
COC(=O)c1cc(Sc2cccc(Cl)c2Cl)ccn1,-50%,-2%,?,?,?,11µM*
O=C(Nc1nc2ccccc2[nH]1)C1CCCC1,-19%,?,-4%,7.1µM*,2%,?
COc1ccc(Cl)cc1NC(=O)C1CCN(S(=O)(=O)c2ccc(F)cc2)CC1,18µM*,·,?,·,-12%,·
O=C(NCCc1c[nH]c2ccccc12)C(=O)NCC1OCCN1S(=O)(=O)c1ccccc1 (configuration not stated),?,-16%,?,35%,-16%,-10%
Cc1ccc(NC(=O)Cc2nn(C)c(=O)c3ccccc23)cc1F,2.6µM*,?,2.3µM*,-19%,20%,11µM*
CCOC(=O)C(CC(=O)O)c1ccccc1 (configuration not stated),·,·,·,·,39%,·
SMILES,TDP1 cell noCPT,ELG1 repair inh,DT40 TDP1 CPT,RORg inh,ALOX12 inh,Gal4-VP16 FLuc
COc1ccc(CCNC(=O)c2cc(-c3ccc(C)c(C)c3O)n[nH]2)cc1OC,16µM*,?,21µM*,-38%,-8%,3%
COc1ccc(CCNC(=O)c2ccc(Cn3c(=O)c4ccccc4n(Cc4cccc(C)c4)c3=O)cc2)cc1OC,?,·,?,·,0%,·
O=C(Nc1ccccc1)Nc1nnc(C2CCCC2)s1,·,·,·,·,-1%,·
O=C(N/N=C/c1ccncc1)c1cccc([N+](=O)[O-])c1,·,2%,·,7%,1%,-2%
OCCOCCn1c(C(CO)Nc2nc(-c3ccc(Cl)cc3)cs2)nc2ccccc21 (configuration not stated),18µM*,·,29µM*,·,-10%,·
COc1ccccc1NC(=O)CCN1C(=O)/C(=C/c2cc(OC)c(OC)c(OC)c2)SC1=S,15µM*,?,?,8%,15%,-9%
Cc1cccc(N(C)S(=O)(=O)c2ccc(-c3cnc(C4CC4)o3)cc2)c1,0.037µM*,-22%,0.029µM*,-2%,25%,-8%
COc1ccc(CN2CCC3(CC(C)=NO3)C2)cc1 (configuration not stated),·,·,·,·,49%[176 µM],·
C=C1/C(=C\C=C2/CCC[C@]3(C)[C@@H]([C@H](C)OCCC(C)(C)O)CC[C@@H]23)C[C@@H](O)C[C@@H]1O,?,·,15µM*,·,·,·
CN1CCN(CCCNC(=O)c2ccc3c(c2)N(Cc2ccccc2)CCS3)CC1,?,2%,21µM*,-18%,56%,2%
Cc1cc(O)ccc1Nc1nc(-c2cccnc2)cs1,-52%,?,-51%,?,-3%,-7%
Cc1cc(Nc2cccc(Cl)c2)nc2ccc(NC(=O)c3cccc(N(C)C)c3)cc12,7.3µM*,·,13µM*,·,-17%,·
CCc1cc(C(=O)N2CCCC(N3CCN(c4cccc(C(F)(F)F)c4)CC3)C2)n(C)n1 (configuration not stated),12µM*,-21%,12µM*,?,0%,?
COC(=O)c1ccccc1NC(=S)N(Cc1ccc2c(c1)OCO2)Cc1cc2cccc(C)c2[nH]c1=O,?,12µM*,-25%,9%,-18%,-11%
Cc1noc(-c2ccn3c(CNC(=O)C(C)c4ccccc4)nnc3c2)n1 (configuration not stated),·,·,·,·,8%,·
Cc1cc(Cl)c(S(N)(=O)=O)cc1OCC(=O)NC1CCCCC1,-17%,-14%,-21%,24%,-11%,-4%
COc1ccc(C(=O)N2CCN(Cc3ccccn3)CC2)cc1,18%,5%,4%,16%,?,2%
Cc1c(C)n(Cc2ccc(F)cc2)c2ccc(C(=O)NCCN3CCOCC3)cc12,16µM*,-12%,?,4%,?,15%
CCOc1ccccc1NS(=O)(=O)c1c(C)cc(C)cc1C,·,·,·,·,-10%,·
